Rows were chosen to be rich in hits. Some 4.5% of all compounds tested hit in one or more screens of this group.
TIM10 inh = growth inhibitors of TIM10 yeast strain; S. cerevisiae TIM10 strain growth, BacTiter-Glo luminescence, 24 h; inhibition, % at 10 µM; actives 1.4% (n = 330,000);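 active = inhibition of 40% or more at the single tested concentration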;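 also: wild-type TIM10 isogenic control strain grown at permissive 25 °C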
SKKanGAS inh = inhibitors of SKKanGAS S. pyogenes growth in kanamycin (SK-promoter or general growth effect). actives 1.3% (n = 300,000). inhibition, % at 7.5 µM. BacTiter-Glo, 6 h;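 active = mean replicate score, as percent of positive control median, at least 50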;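 also: strain carries kanamycin resistance gene driven by streptokinase promoter and grows in 40 µg/ml kanamycin; loss of luminescence reflects streptokinase promoter inhibition or plain growth inhibition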
PfHsp90 yeast 2 = growth inhibition of yeast expressing Plasmodium Hsp90. actives 0.32% (n = 310,000). AID 504621. S. cerevisiae expressing PfHsp90, BacTiter-Glo ATP, 48 h; yeast lacking PDR1 and PDR3 efflux regulators. inhibition, % at 9.4 µM;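 active = every replicate shows inhibition above about 80%, whatever the replicate mean, limit read from the data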
tim10-1 inh = tim10-1 yeast growth inhibition | S. cerevisiae tim10-1 ts strain growth, BacTiter-Glo, 24 h | inhibition, % at 20 µM | actives 2.2% (n = 330,000);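 active = inhibition of at least 40%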;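 also: mutant grown at 25 °C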
tim23-1 inh = inhibits growth of tim23-1 mutant yeast | inhibition, % at 20 µM | S. cerevisiae tim23-1 growth, BacTiter-Glo luminescence, 24 h | actives 1.3% (n = 330,000);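 active = growth inhibition of the mutant yeast at or above 50%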;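 also: temperature-sensitive mutant grown at 25 °C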
NALP3 yeast inh = inhibitors of NALP3 inflammasome in yeast; actives 0.39% (n = 330,000); inhibition, % at 10 µM; AID 2825; Yeast reconstituted NLRP3/ASC/caspase-1, beta-gal luminescence, 24 h;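 active = inhibition of 50% or more; inactive = inhibition below 50%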
tim23-1 confirm = confirmation of tim23-1 mutant yeast growth inhibitors; actives 83% (n = 4,400); shares compounds with tim23-1 inh; inhibition, % at 20 µM; AID 463218; S. cerevisiae tim23-1 growth, BacTiter-Glo luminescence, 24 h;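 active = inhibition above about 39% in either of two replicate wells at 20 µM, limit read from the data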;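 also: temperature-sensitive tim23-1 mutant grown at 25 °C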
Each line names hits and unclear results; the compound was inactive in the other large screens (follow-up assays come after a bar, where shown).

CCOc1ccnc2c1c(=O)n(Cc1cc(OC)cc(OC)c1)c(=O)n2C	none
COC(=O)c1ccc(C(=O)OC)c(NC(=O)CN(C)Cc2ccccc2)c1	none
Cc1cc(C)nc(SCC(=O)c2cc3ccccc3oc2=O)n1	tim23-1 inh 50 | tim23-1 confirm 43
CCNc1nc(CN2CCCCC2)nc2scc(-c3ccccc3)c12	none
Cc1cccc(/C=N/NC(=O)c2ccccc2OCc2cccc(Br)c2)n1	SKKanGAS inh 61, tim23-1 inh 51 | tim23-1 confirm 55
Nc1cc(-c2ccccc2)nn1Cc1ccc(Cl)cc1	tim23-1 inh 50 | tim23-1 confirm inactive
O=Cc1sc(Nc2ccccc2)nc1Cl	tim23-1 inh 51.1 | tim23-1 confirm 48.7
O=C1CCCC2=C1C(c1ccc(Cl)cc1)C1C(=O)c3ccccc3C1=N2 (configuration not stated)	none
Cc1cc2ncn(C(=O)c3c(-c4c(Cl)cccc4Cl)noc3C)c2cc1C	none
Cc1ccccc1CC1(CO)CCCN(C(=O)Cc2c(F)ccc(F)c2F)C1 (configuration not stated)	none
CC1CCC(NC(=O)c2cc(C3CC3)nn2-c2ccccc2)CC1 (configuration not stated)	tim23-1 inh 50 (no result: SKKanGAS inh) | tim23-1 confirm 46
O=C(COc1c(Br)cc(Br)c2cccnc12)N1CCc2ccccc2C1	tim23-1 inh 51 | tim23-1 confirm 51
O=C1Nc2cc(C(=O)N3CCOCC3)ccc2S/C1=C\c1ccccc1	none
Cc1cc(C)cc(OCC(=O)OCC(=O)N(C)CC(=O)Nc2ccc(F)cc2)c1	none (no result: PfHsp90 yeast 2)
O=C(NC1CCC(O)CC1)c1cc(Cl)c2c(c1)OCCO2 (configuration not stated)	none (no result: SKKanGAS inh, PfHsp90 yeast 2)
CCCC(=O)NC(c1ccccc1Cl)c1ccc2cccnc2c1O (configuration not stated)	PfHsp90 yeast 2 113.3, tim23-1 inh 50.5 | tim23-1 confirm 52.9
Cc1c(CCOC(=O)C23CC4CC(CC(C)(C4)C2)C3)sc[n+]1CC(=O)c1ccccc1	tim23-1 inh 62 | tim23-1 confirm inactive
C=CC(=O)N(CCC)C(c1ccccc1)c1ccccc1OC (configuration not stated)	none
Cc1cc([N+](=O)[O-])cc(/C=N/n2c(C)nc3ccccc3c2=O)c1O	SKKanGAS inh 72, tim23-1 inh 79 | tim23-1 confirm 66
CN(CCc1ccccc1)C(=O)c1cccc(NC(=O)Cc2cccc(NC(=O)C3CCN(C(=O)C4CCCCC4)CC3)c2)c1	none (no result: TIM10 inh, SKKanGAS inh, tim10-1 inh, tim23-1 inh, NALP3 yeast inh)
COC(=O)c1cc(S(=O)(=O)N2CCN(c3ccc(C(C)=O)cc3)CC2)c[nH]1	none
CCOC(=O)C1CCN(C(=O)Cn2c(=O)oc3cc(S(=O)(=O)N4CCCC4)ccc32)CC1	none
COc1cc(C2CC(c3cccs3)=NN2C(=O)CCl)ccc1OC(F)F (configuration not stated)	tim23-1 inh 56.0 | tim23-1 confirm 43.8
CCN(CC)CCN(Cc1cc2cc3c(cc2[nH]c1=O)OCCO3)C(=S)NCCCOC	none
Cc1nc2c(-c3ccc(F)cc3)cnn2c(N)c1-c1ccc(F)cc1	none
C=CCn1cccc(C(=O)Nc2ccc(Cl)cc2)c1=O	tim23-1 inh 53.1 | tim23-1 confirm inactive
CCOC(=O)Nc1cccc(NC(=O)c2ccccc2F)c1	tim23-1 inh 55 | tim23-1 confirm 63
CC1CCCCN1CCCNC(=O)C1CCCN(c2ncnc3c2nc2n3CCCCC2)C1 (configuration not stated)	none
CN(C(=O)c1ccncc1)C1CCCCC1	none
Cc1ccc(C(=O)NCc2cccnc2)cc1S(=O)(=O)N1CCCCCC1	none
C#C[C@]1(O)CC[C@H]2[C@@H]3CCC4=Cc5oncc5C[C@]4(C)[C@H]3CC[C@@]21C	tim23-1 inh 50.1 | tim23-1 confirm 49.5
Fc1cccc(CNc2ncnc3cc(Cl)ccc23)c1F	tim23-1 inh 60 | tim23-1 confirm inactive
CCOC(=O)CCNC(=O)N1CCCC(Cc2ccccc2)(C(=O)OCC)C1 (configuration not stated)	none
COc1ccc(S(=O)(=O)N2CCCCC2)cc1NC(=O)CCNC(=O)c1ccc(Br)cc1	none
Fc1cccc(-c2cc3nc4c(c(N5CCC6(CC5)OCCO6)n3n2)CCCC4)c1	tim23-1 inh 52 | tim23-1 confirm inactive
O=C(Cn1cnc2ccccc2c1=O)NCCC(=O)Nc1ccccc1C(F)(F)F	none
COc1ccc(OC)c(CNS(=O)(=O)c2cn(C)cn2)c1	none

Screening results (PubChem)
